Shown are actives, neighbours in structure and some others; about 8% of the full set was active somewhere.
LASV entry inh – blocks Lassa virus binding to or entry into cells; actives 1.2% (n = 300,000); Potency, µM (series often up to 37.9 µM), for inactives: top-dose activity change, negative = inhibition, most hits filed as inhibitors; Lassa virus pseudotype entry inhibition, cell reporter; calls by dose curve; tested in HEK293 cells; further: potency means the concentration at half of the fitted maximal effect; on the % scale 0 is the no-effect control and ±100 the full control effect; nearly all actives have a fitted effect of over 50% in size
SARS PLP yeast – inhibitors of SARS-CoV papain-like protease in yeast; Potency, µM (highest dose often 32.9 µM), inactives show at the highest dose activity, positive = growth rescue, hits mostly activators; S. cerevisiae expressing SARS-CoV PLpro, growth rescue; actives 0.19% (n = 330,000); calls by dose curve; further: potency means the concentration at half of the fitted maximal effect; 0% is about no effect; nearly all actives have a fitted effect of over 55% in size
MARV entry inh – inhibitors of Marburg virus binding or cell entry | Marburg virus pseudotyped entry inhibition, cell reporter | Potency, µM (top dose mostly 37.8 µM), without a hit: at the highest dose activity change, negative = inhibition, usual class: inhibitors | actives 1.8% (n = 300,000); calls by dose curve; tested in HEK293 cells; further: potency means the concentration at half of the fitted maximal effect; on the % scale 0 is the no-effect control and ±100 the full control effect
HCMV inh – inhibitors of human cytomegalovirus; HFF cells, HCMV-luciferase reporter, 72 h; active compounds read low; actives 4.5% (n = 410,000); activity change, negative = inhibition, % at 57.5 µM; in the data active means activity change below about -60%; inconclusive means no clear call, values can overlap the other calls; inactive means above about -39%; further: on the % scale 0 is the no-effect control and ±100 the full control effect
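Compounds were evaluated in HFFs infected with an HCMV luciferase reporter virus (MOI 1 PFU/cell). Luciferase in lysates collected 72 h post infection served as the replication measure.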
FMDV antiviral – antivirals against foot and mouth disease virus; FMDV antiviral cell-based qHTS; Potency, µM (doses to about 57.9 µM), for inactives: at the top dose activity change, negative = inhibition, hits mostly inhibitors; actives 1.2% (n = 410,000); calls by dose curve; tested in HEK293T cells; further: read-out not given here; potency means the concentration at half of the fitted maximal effect; on the % scale 0 is the no-effect control and ±100 the full control effect; nearly all actives have a fitted effect of over 45% in size
HCV inhibitor – inhibitors of hepatitis C virus infection. Huh7.5.1 HCVcc-Cre infection, luciferase reporter, 44 h. Potency, µM (titrated, usually from 41.8 µM), inactives show top-dose activity change, negative = inhibition, hits mostly inhibitors. actives 3.4% (n = 340,000). AID 651820; active means well fitted inhibition curve with a large enough effect; inconclusive means small, poorly fitted or top-dose-only effect, or another doubt; inactive means no such curve, though single readings can be large or run the other way; further: potency means the concentration at half of the fitted maximal effect; on the % scale 0 is the no-effect control and ±100 the full control effect
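Whole-lifecycle infectious HCVcc-Cre system; cells 1,000/well, compound then virus (~0.5 moi) added 4 h after plating, 44 h culture. Luciferase read 15 sec following 15 min substrate incubation, room temp.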
The depositor's hits bear a star; ? = inconclusive; nt = not tested or not shown; [ ] = dose if it differs, or a comment.

SMILES	LASV entry inh	SARS PLP yeast	MARV entry inh	HCMV inh	FMDV antiviral	HCV inhibitor
Cc1cccc(N2CCN(S(=O)(=O)c3ccc(-c4ccc(=O)[nH]n4)o3)CC2)c1C	nt	0.3%	nt	-63.1*	-4.4%	-3.1%
Clc1ccc(CO[C@@H](Cn2ccnc2)c2ccc(Cl)cc2Cl)cc1	nt	nt	-39.8%	nt	nt	nt
COc1ccc(CC(=O)N(Cc2nc(-c3ccc(C)cc3)no2)C(C)C)cc1	1.4%[46.1 µM]	nt	-29.1%[46.1 µM]	-21.5	-17.8%	nt
C/C(CCN1CCCc2nc(C)c(C)cc21)=N\OC[C@@H](C)[C@H](OCc1ccccc1)C(C)C	nt	nt	-23.6%[14.2 µM]	nt	nt	nt
COc1ccccc1CNC(=O)c1ccc2nc3[nH]c4ccccc4c3nc2c1	?	9.6%	?	-86.4*	32.8%	?
O=C(O)/C=C/c1cn(-c2ccccc2)nc1-c1ccc2c(c1)OCCO2	-0.5%	4.8%	-6.8%[46.1 µM]	-13.7	10.9%	3.5%
COc1ccc(C2C=C(c3ccccc3)Nc3nc(NS(=O)(=O)c4ccccc4)nn32)cc1 (centres undefined)	1.3%[46.1 µM]	nt	4.7%[46.1 µM]	-7.7	0.9%	nt
C[C@@H]1CN([C@@H](C)CO)C(=O)c2cccc(NC(=O)C3CCCCC3)c2O[C@@H]1CN(C)C(=O)NC1CCCCC1	nt	0.7%	nt	-16.0	-19.2%	0.5%
CCCN(C(=O)c1cc2c(=O)n(CC)c3ccccc3c2s1)c1ccccc1F	2.9%[46.1 µM]	nt	-15.8%[46.1 µM]	-8.7	-27.1%	nt
COc1ccc(Cc2c(C)nn(-c3nc(C)c(C(=O)Nc4cccc(C(C)=O)c4)s3)c2C)cc1	6.0%[46.1 µM]	nt	9.1%[46.1 µM]	-28.2	?	nt
CC(=O)c1ccc(NC(=O)CSc2nccn2Cc2ccco2)cc1	?	nt	nt	-3.3	39.4%	nt
CC(C)c1ccc(NC(=O)CSc2nc(=O)n(Cc3cccnc3)c3c2CCC3)cc1	-1.5%[46.1 µM]	nt	nt	-107.1*	?	nt
O=C(/C=C/c1ccc(Cl)cc1Cl)NC(=S)Nc1ccc(CN2CCOCC2)cc1	-1.2%	-4.1%	?	-28.1	-28.3%	8.5%
Cc1ccc(-n2ncc3c(N4CCCCCC4)ncnc32)cc1Cl	15.3%[46.1 µM]	nt	nt	-90.3*	63.1µM*	nt
COc1ccc2[nH]cc(CCNc3ncncc3-c3ccc4c(c3)OCO4)c2c1	nt	nt	nt	nt	20µM*	nt
Cc1cc(C(=O)N/N=C/c2ccc(OC(=O)c3ccccc3Br)cc2)n[nH]1	-11.4%	-0.3%	?	-29.0	-0.9%	-10.7%
Cn1c2ccccc2c(=O)c2c(=O)n(C3CCCCCC3)c(C3CCCCC3)nc21	-3.8%	-0.5%	-18.9%	-25.9	25.1µM*	0.8%
O=C(/C=C/c1ccc(Br)cc1)NC(=O)c1ccccc1O	-17.9%	-4.0%	7.6%[14.2 µM]	-101.7*	-59.9%	0.2%
Cc1ccc(N(C(=O)c2csnn2)C(C(=O)NC2CCCCC2)c2ccncc2)cc1 (centres undefined)	?	-0.9%	?	-64.2*	-0.6%	-2.6%
CC(C)(C)C(C)(C)CN=CN1c2ccccc2-n2cccc2C1c1cccc(F)c1 (centres undefined)	nt	nt	nt	-4.6	nt	nt
COc1cccc(CC(=O)Nc2nc(-c3cccnc3)cs2)c1	?	3.7%	3.3%	-62.0*	-19.1%	-7.8%
CC(C)(C)C(=O)Cn1c(=O)n(CCCCCC(=O)NCc2ccc3c(c2)OCO3)c(=O)c2sccc21	27.5%[46.1 µM]	nt	13.4%[46.1 µM]	?	-12.1%	nt
COc1ccccc1N(CC(=O)NCc1ccccn1)S(C)(=O)=O	2.8%	-3.6%	-0.5%	-65.8*	nt	0.9%
O=C(NC(=S)NC(c1ccccc1)c1ccncc1)c1ccccc1 (centres undefined)	?	-26.1%	6.51µM*	-10.0	?	?
Cc1ccc(NC(=O)Nc2cccnc2)cc1NC(=O)Nc1cccnc1	nt	1.4%	nt	?	?	11.2µM*
